KDM5B inhibitor = KDM5B demethylase inhibition; Potency, µM (highest dose often 57.7 µM), actives largely listed as inhibitors; 2.6% of 220,000 active; AID 1347165; KDM5B demethylase, FDH-coupled NADH fluorescence (FDH is formaldehyde dehydrogenase); Q9UGL1; also: potency is read from the fitted curve at half-maximal effect; 0% is about no effect; nearly all actives have a fitted effect of over 70% in size
Target sequence (Q9UGL1 whole entry, looked up): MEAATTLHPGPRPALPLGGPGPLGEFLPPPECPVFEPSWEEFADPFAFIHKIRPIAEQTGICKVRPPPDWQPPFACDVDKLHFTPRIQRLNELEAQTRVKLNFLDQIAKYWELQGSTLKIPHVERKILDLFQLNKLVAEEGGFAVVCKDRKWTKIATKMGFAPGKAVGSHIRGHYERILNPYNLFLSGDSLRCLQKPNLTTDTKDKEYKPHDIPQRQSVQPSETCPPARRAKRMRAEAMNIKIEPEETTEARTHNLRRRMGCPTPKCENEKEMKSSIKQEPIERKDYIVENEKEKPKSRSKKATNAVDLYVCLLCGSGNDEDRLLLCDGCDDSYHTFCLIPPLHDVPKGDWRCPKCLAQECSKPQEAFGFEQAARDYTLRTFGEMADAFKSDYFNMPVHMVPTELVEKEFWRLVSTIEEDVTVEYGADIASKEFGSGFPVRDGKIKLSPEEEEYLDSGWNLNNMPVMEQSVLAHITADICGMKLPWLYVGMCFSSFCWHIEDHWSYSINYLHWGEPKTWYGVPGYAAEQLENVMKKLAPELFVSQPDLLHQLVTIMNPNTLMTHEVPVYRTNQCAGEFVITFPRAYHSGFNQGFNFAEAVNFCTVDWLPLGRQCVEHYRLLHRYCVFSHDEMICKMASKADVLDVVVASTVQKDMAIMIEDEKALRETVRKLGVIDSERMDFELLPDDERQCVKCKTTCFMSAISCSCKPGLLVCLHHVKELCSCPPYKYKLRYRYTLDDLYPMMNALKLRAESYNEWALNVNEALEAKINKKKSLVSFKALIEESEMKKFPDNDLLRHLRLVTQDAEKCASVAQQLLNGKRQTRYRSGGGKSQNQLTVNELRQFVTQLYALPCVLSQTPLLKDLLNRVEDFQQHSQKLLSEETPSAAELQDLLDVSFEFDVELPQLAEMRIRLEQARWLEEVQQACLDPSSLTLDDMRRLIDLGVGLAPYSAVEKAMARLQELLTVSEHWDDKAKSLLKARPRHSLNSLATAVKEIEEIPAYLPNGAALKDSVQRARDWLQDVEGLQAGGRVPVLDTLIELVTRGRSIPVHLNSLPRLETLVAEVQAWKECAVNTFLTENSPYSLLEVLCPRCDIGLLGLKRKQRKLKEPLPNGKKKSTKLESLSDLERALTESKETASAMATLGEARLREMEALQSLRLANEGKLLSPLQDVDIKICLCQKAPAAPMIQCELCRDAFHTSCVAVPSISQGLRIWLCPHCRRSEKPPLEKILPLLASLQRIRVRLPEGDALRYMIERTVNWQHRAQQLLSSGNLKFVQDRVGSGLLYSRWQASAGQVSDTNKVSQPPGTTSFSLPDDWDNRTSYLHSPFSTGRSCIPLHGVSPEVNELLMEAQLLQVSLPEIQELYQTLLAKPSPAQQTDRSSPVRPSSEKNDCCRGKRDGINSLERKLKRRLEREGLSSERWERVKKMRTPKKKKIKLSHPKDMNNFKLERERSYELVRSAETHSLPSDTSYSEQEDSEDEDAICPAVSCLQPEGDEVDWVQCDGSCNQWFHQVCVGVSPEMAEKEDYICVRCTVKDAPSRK
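Here, H3K4me3 peptide (12.5 µM in substrate mix) is demethylated by KDM5BΔAP, 200 nM final, after 10 min compound exposure. Formaldehyde product is coupled through FDH (0.25 U/mL in mix) to NADH fluorescence; 30-min ΔRFU feeds dose-response curves.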
IP6K1 inhibitor = blocks human inositol hexakisphosphate kinase 1; IP6K1 kinase, ADP-Glo luminescence, 2 h; active compounds read low; AID 1645851; Q92551; 0.81% of 140,000 active; activity change, % (series mostly up to about 58 µM); in the data active = activity change below about -25%; also: % is scaled to controls: 0 for no effect and ±100 for the full control effect
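ADP-Glo luminescence measures ADP made by human IP6K1 during a 2 h RT reaction with ATP/IP6 (mix at 1.3 mM/130 uM); top library doses 57.5 and 19.1 uM final.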
SNCA expr inhib = SNCA gene expression inhibition; Potency, µM (top dose mostly 57.2 µM), for the others: at the top dose activity change, negative = inhibition, usual class: inhibitors; 0.17% of 140,000 active; AID 1671194; HEK-293 SNCA-luciferase knock-in, luminescence, 24 h;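 also: potency is read from the fitted curve at half-maximal effect; plate controls were DMSO cells for no effect and cell-free wells for full effect; nearly all actives have a fitted effect of over 45% in size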
HEK293 viab = cell viability loss counter-screen. 0.12% of 150,000 active. AID 1671193. HEK-293-SNCA-luc viability, GF-AFC fluorescence, 24 h. Potency, µM (doses to about 57.1 µM), without a hit: top-dose activity change, negative = cytotoxicity, usual class: cytotoxic;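 also: potency is read from the fitted curve at half-maximal effect; 0% = DMSO-treated cells and -100% = medium-only wells without cells; nearly all actives have a fitted effect of over 30% in size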
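Cytotoxicity counterscreen: after 24 h compound treatment of genome-edited SNCA-luciferase HEK-293 cells, live-cell protease substrate GF-AFC read by fluorescence after 30 min; activity scaled between DMSO (0%) and medium-only (-100%), curves Hill-fitted.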
Numbers without * were called inactive; i = inactive; ? = inconclusive; nt = no result shown; ! = not active in a repeat; [ ] = remark or other dose. Most compounds without a hit are left out; they make up all but 3% or so of the library. Unless noted, calls follow the shape of the dose curve; as a rule, active = well fitted curve in the direction sought with a large enough effect; inconclusive = small, poorly fitted or top-dose-only effect, or another doubt; inactive = no such curve, though single readings can be large; an effect the other way counts as inactive or inconclusive.

SMILES	KDM5B inhibitor	IP6K1 inhibitor	SNCA expr inhib	HEK293 viab
C[C@]12CC[C@H](O)CC1=CCC[C@@H]2OC(=O)NCc1ccccc1	nt	5.6	nt	nt
CCc1ccc(NC(=O)C2CCN(c3cc(C(F)(F)F)ncn3)CC2)cc1	?	-13.9	-10.0%	-0.4%
CC(Cc1cnccn1)NC(=O)c1ccc2nc(-c3ccc(F)cc3)cn2c1 (stereo unspecified)	?	-4.4	8.2%	0.7%
CNC(=O)c1cc(C2CC2)nc2onc(C3CCN([S+](=O)([O-])CCC(F)(F)F)C3)c12 (stereo unspecified)	nt	8.7	nt	nt
CCOc1ccccc1N1CC(c2nc3ccccc3n2CCOc2ccc(OC)cc2)CC1=O (stereo unspecified)	?	8.0	?	?
O=C(Cc1c(F)cccc1Cl)NCC(=O)N1CCN(c2ccccn2)CC1	25.1µM*	5.5	9.2%	10.6%
Cc1nn(-c2ccccc2)c2c1C(C)N(C1CN(C(=O)C3CCCC3)C1)C2=O (stereo unspecified)	nt	6.5	nt	nt
CCOc1ccccc1C(=O)NCC(=O)N1CCN(c2ccccn2)CC1	28.2µM*	5.6	20.7%	14.4%
COc1cc2nc(-c3cc4c(c(OC)c3)OCCNC4)cc(C)c2cc1OC	31.6µM*	3.4	-21.2%	5.3%
Cc1noc(C)c1CC(=O)N1CCCC2(C1)Nc1cccnc1NC2=NC1CCCC1 (stereo unspecified)	25.1µM*	0.0	24.1%	0.7%
COCc1cc(CNc2nccc(-c3ccccn3)n2)[nH]n1	?	-20.0	16.3%	1.6%
COCC(=O)N(C1CCOCC1)C1CCN(C(=O)c2ccc(F)cc2)CC1	i	0.0	16.7%	7.7%
C=CCNC(=O)c1c[nH]c2cccnc12	126µM*	5.6	54.4%[87.6 µM]	-1.8%[87.6 µM]
CCOc1nccnc1NC1CCN(C(=O)C2CCCO2)CC1 (stereo unspecified)	28.2µM*	-1.6	-12.5%	-6.2%
Cc1occc1C(=O)N[C@@H]1CN(c2ncccn2)C[C@H]1CO	?	2.0	-25.8%	12.6%
COCCN1Cc2ccc(NCc3ccccc3)nc2C(C)(C(=O)Nc2ccn(C)n2)C1 (stereo unspecified)	35.5µM*	6.0	?	5.5%[87.6 µM]
O=c1c2nc(-c3ccsc3)ccc2ncn1Cc1ccccc1	39.8µM*	4.0	57.7%[87.6 µM]	-13.8%[87.6 µM]
CNC(=O)c1cc(-c2ccc(O)c(F)c2)cc2c1OCCN2Cc1cccnc1	28.2µM*	-7.1	85.7%[87.6 µM]	-13.3%[87.6 µM]
Cc1ccc(-c2cc3c(=O)n(CCNC(=O)c4cccc(Cl)c4)ccn3n2)cc1C	i	-15.9	57.9%	-3.5%
O=C(NCc1cccc(Cl)c1)C1CCCN(Cc2cccc(-c3ccsc3)c2)C1 (stereo unspecified)	nt	-6.4	nt	nt
Cc1ccc2cccc(OCCNC(=O)C3NCCc4[nH]cnc43)c2n1 (stereo unspecified)	14.1µM*	-11.1	18.3%	2.8%
Cc1ccc(Nc2ccc(S(N)(=O)=O)cc2[N+](=O)[O-])cc1	i	nt	nt	nt
COc1cccc(-c2cc3c(=O)n(CCNC(=O)c4ccc(F)cc4)ccn3n2)c1	28.2µM*	-3.2	82.9%	3.2%
O=c1c(-c2ccc(O)cc2)coc2cc(O)cc(O)c12	nt	-18.3	2.82µM*!	-13.6%
CCNC(=O)Cc1c[nH]c2ncc(-c3cccnc3OC)cc12	39.8µM*	-14.2	12.6%[87.6 µM]	7.5%[87.6 µM]
SMILES	KDM5B inhibitor	IP6K1 inhibitor	SNCA expr inhib	HEK293 viab
CN(C)CCNC(=O)c1nc2nc(-c3ccccc3)c(Nc3ccc(F)cc3)cc2n1C	?	7.0	1.7%[87.6 µM]	?
Cc1nn2c(c1-c1cccnc1N1CCOCC1)N(CCCc1ccccc1)CCC2	i	-3.8	?	-22.7%[87.6 µM]
CC1(C)CC[C@]2(C(=O)O[C@@H]3O[C@H](CO)[C@@H](O)[C@H](O)[C@H]3O)CC[C@]3(C)C(=CCC4[C@@]5(C)C[C@H](O)[C@H](O[C@@H]6OC[C@@H](O)[C@H](O)[C@H]6O)[C@@](C)(CO)C5CC[C@]43C)C2C1 (stereo partly specified)	nt	1.3	nt	-11.3%[12.5 µM]
Cc1nnn2c(C(=O)N(C)C)cccc12	?	7.7	22.3%[87.6 µM]	-10.4%[87.6 µM]
Cc1ccccc1Nc1cc2c(nc1-c1ccccc1)nc(C(=O)NCCN(C)C)n2C	35.5µM*	8.1	-19.3%[87.6 µM]	?
Cc1nnn2c(C(=O)NCc3ccc(Cl)cc3)cccc12	35.5µM*	-7.0	-2.0%[87.6 µM]	-5.4%[87.6 µM]
CNC(=O)[C@@H](Cc1ccccc1)N1CCC[C@H]1C(=O)NCc1ccccn1	28.2µM*	-2.3	-10.2%[87.6 µM]	16.4%[87.6 µM]
COc1ccc(/C=C/c2ccc3c(c2)C(=O)N2CC[C@H](N)[C@H]2C(=O)N3)cc1	35.5µM*	-2.8	64.8%[87.6 µM]	-14.1%[87.6 µM]
COc1ccc(N2CC3CCC(C2)N3Cc2ccc(-c3cccnc3)cc2)cc1	?	-8.2	6.1%	0.6%
F[C@@H]1CN(CC2CC2)C[C@@H]1OCc1nc2ccccc2o1	?	2.4	131.0%[87.6 µM]	2.1%[87.6 µM]
O=C(NCc1cccc(C(F)(F)F)c1)c1ccc2nnc(-c3ccc(OC(F)(F)F)cc3)n2c1	nt	-10.7	-24.3%	-10.9%
Cc1nnc2ccc(N3CCC(NC(=O)c4ccccc4F)C3)nn12 (stereo unspecified)	nt	7.9	nt	nt
COc1ccc(C(=O)N2CCN(c3nccc(Nc4ccccc4OC)n3)CC2)cc1	nt	6.4	-19.5%	-7.6%
Cc1ccc2c(C(=O)NCCN3CCCCC3)cc(NC(=O)C(C)C)cc2n1	22.4µM*	15.9	10.4%	0.8%
O=C(c1ccccc1)N1CCCC2(C1)Nc1cccnc1NC2=NC1CCCC1 (stereo unspecified)	28.2µM*	0.0	-9.2%	-22.0%
COc1ccc(-c2ccc3nnc(CNC(=O)C(C)Oc4cccc(Cl)c4)n3n2)cc1 (stereo unspecified)	28.2µM*	-0.7	7.5%	-13.4%
Cn1c(=O)n(C)c2cc(N3CCOCC3)c(NS(=O)(=O)c3ccc(Cl)cc3)cc21	i	-12.7	54.2%	2.8%
O=C(NCc1ccccc1Cl)c1nc2sccn2c1-c1ccc(C(F)(F)F)cc1	nt	2.1	-40.2%	-20.6%
O=[N+]([O-])c1cc(S(=O)(=O)Nc2ccc(Cl)cc2)ccc1N/N=C/c1ccccc1Cl	i	nt	nt	nt
CCOc1cccc(-c2nc(C(=O)NCc3ccc4c(c3)OCO4)cs2)c1	25.1µM*	-6.7	-1.7%	-0.8%
CN(C)C(=O)c1c[nH]c2cccnc12	126µM*	1.2	-13.4%[87.6 µM]	?
O=C(Nc1ccccc1F)N1CCN(c2ccc3nnc(C4CC4)n3n2)CC1	nt	12.8	nt	nt
CCc1oc2ccccc2c1/C=N/O	i	nt	nt	nt
Cc1ccc(CN2CCCC(C(=O)N3CCN(c4ccccn4)CC3)CCNC(=O)CC2)s1 (stereo unspecified)	28.2µM*	-5.7	0.8%	4.0%
